Assay results published in PubChem BioAssay AID1845225 (National Center for Advancing Translational Sciences (NCATS), 2023).
Inconclusive results are not listed. The source made the active and inactive calls. The call rests on the fitted dose curve; in most records, active means well fitted curve in the direction sought with a large enough effect; inconclusive means small, poorly fitted or top-dose-only effect, or effect the other way, or another doubt; inactive means no such curve, though single readings can be large or run the other way.

assay: Confirmatory redox qHTS assay for identification of artifact compounds.; settings: Amplex Red/HRP redox cycling with DTT, fluorescence; series mostly up to 39 µM
Outline: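 Amplex Red (25 uM final) and HRP (250 mU/mL final) in HBSS, compound 15 min, then 250 uM DTT final 30 min, room temperature, dark; fluorescence 525/598 nm, normalized to DMSO and 10 uM DA3003, Hill fitted.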

outcome, inactive:
Cc1ccc(C(=O)CSc2nc(-c3ccccc3)nc3c2CCCC3)c(C)c1, Cc1nc(S(=O)(=O)N2CCN(c3ccccc3F)CC2)cn1C, CCOc1ccc(C[C@H]2NC(=O)CCSSC[C@@H](C(=O)N3CCC[C@H]3C(=O)N[C@@H](CCCN)C(=O)NCC(N)=O)NC(=O)[C@H](CC(N)=O)NC(=O)[C@H]([C@@H](C)O)NC(=O)[C@H]([C@@H](C)CC)NC2=O)cc1, COc1ccccc1CNC(=O)CCC(=O)N1Cc2ccccc2Oc2ncccc21, O=C1c2ccccc2C(=O)N1c1ccc2ncccc2c1, Cc1ccc(OCCn2c(CCNC(=O)c3c(F)cccc3F)nc3ccccc32)cc1, Cc1nc(-c2ccccc2C(C)C)nc(NCc2ccc(-c3cccnc3)cc2)c1C, Cc1cc2c(s1)c1cnn(Cc3cc(F)c(Cl)cc3Cl)c(=O)c1n2C, O=C1C2C3CCCC3=C3CCCC3C2C(=O)N1c1ccc(Cl)cc1 (stereo not given), CN1C(C(=O)Nc2ccc(F)cc2F)=CC(c2cccs2)=NS1(=O)=O, Cc1ccc2c(c1)cc(C(=O)NCc1ccc(F)cc1)n2C, COc1cc2c(NC3CCN(C)CC3)nc(N3CCCN(C)CC3)nc2cc1OCC1CCCNC1 (stereo not given), COc1cccc(CNC(=O)C2Cc3cc(S(=O)(=O)N4CCCCCC4)ccc3N2C(C)=O)c1 (stereo not given), COc1cc2nc(N3CCCCC3)nc(NC3CCN(Cc4ccccc4)CC3)c2cc1OC, C=C[C@@H]1C[C@@H](C=C)OP(=O)(O[C@@H](C=C)[C@@H](C)C(=O)OC)O1 (stereo not given in full), COc1ccc(S(=O)(=O)N(CCc2ccccc2)CC(=O)Nc2cc(Cl)ccc2C)cc1, COc1ccc(-c2nc(CS(=O)CC(=O)NCCc3ccccc3)c(C)o2)cc1OC (stereo not given), CCCCCCCCOc1ccc(C(=O)O)cc1, CCCC(=O)O[C@]1(C(=O)COC(C)=O)CC[C@H]2[C@@H]3C[C@H](F)C4=CC(=O)C=C[C@]4(C)[C@@]3(F)[C@@H](O)C[C@@]21C, Clc1ccccc1CNc1ncnc2nc[nH]c12, O=C(NC1CCCCCC1)c1ccc(CS(=O)c2ccc(Br)cc2)o1 (stereo not given), COc1cc2nc(N3CCCCC3)nc(NC(C)C)c2cc1OC, CC(=O)N1CCC(C(=O)Nc2nnc(C(C)C)s2)CC1, CCOc1ccc(Cn2c(=O)sc3ccccc32)cc1, CCOc1ccc2nc(N3CCC(C(=O)Nc4ccc(Br)cc4F)CC3)sc2c1, COc1ccc(-c2cc(=O)c3ccccc3o2)cc1, COc1ccccc1CNC(=O)CCCn1c(=O)c2ccccc2n(CC(=O)Nc2ccc(C)cc2Cl)c1=O, O=C(CSc1nc(-c2ccccc2)[nH]c1-c1ccc(F)cc1)NC1CCCC1, Cc1ccc(C)c(NC(=O)CC2NCCNC2=O)c1 (stereo not given), COc1cc2c(NC3CCN(C)CC3)nc(N3CCCN(C)CC3)nc2cc1OCCCN(C)C, COC(=O)c1c(SC)nc2ccccc2c1OCc1ccc(Br)cc1, CNC(=O)c1ccc(Nc2nnc(-c3ccc(C)c(S(=O)(=O)N4CCOCC4)c3)c3ccccc23)cc1, CCOc1ccc(CNC(=O)CN2C(=O)CSc3c2c(C)nn3-c2ccccc2)cc1, Cc1cc(NC(=O)c2ccc([S+](=O)([O-])NCc3ccc(Cl)c(Cl)c3)cc2)no1, COc1ccc(N2CC(NC(=O)c3ccco3)CC2=O)cc1 (stereo not given), Cc1cccc(C)c1NC(=O)CCSCCc1ccccn1, Cc1cc(C)cc(NC(=O)CSc2cc(C)[nH]c(=O)n2)c1, Nc1ccc(F)cc1F, Cc1cccc(NC(=O)CN2C(=O)C(c3ccc(F)cc3)=NC23CCCCCC3)c1, O=S(=O)(c1cc(Br)c(Br)s1)N1CCN(c2ccccc2)CC1
